TRHR PAM – qHTS for Small Molecule Agonists and Allosteric Enhancers of Human TRH Receptor: Primary Screen for Enhancers | Thyrotropin-releasing hormone receptor (Homo sapiens), P34981 | TRHR cells, fluo-8 calcium fluorescence, EC20 TRH enhancement | 0.66% of 360,000 active | AID 493056, 2011 | enhancement, % at 2 µM; in the data active = enhancement above about 30%
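TRHR-expressing cells loaded with fluo-8 calcium dye were read kinetically (ex 480/em 530) during compound addition, then stimulated with an EC20 of TRH (10 nM final). Enhancement of the Gq-mediated intracellular calcium response was scored.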
Glioma ERSR ind – qHTS for Inducers of the Endoplasmic Reticulum Stress Response (ERSR) in Human Glioma: qHTS | U87-MG GRP78 promoter luciferase reporter, 16 h | Potency, µM, usual class: activators | 0.02% of 420,000 active; active = well fitted activation curve with a large enough effect; inconclusive = small, poorly fitted or top-dose-only effect; inactive = no such curve, though single readings can be large or run the other way; note: series mostly up to about 76 µM; nearly all actives have a fitted effect of over 35% in size
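Stably transfected U87-MG human glioma cells carrying a GRP78-based luminescent sensor were seeded at 1000 cells/well, pin-dosed with compounds and incubated 16 h. Luciferase reagent was then added, and end-point luminescence was read after 10 min at room temperature.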
TRHR ag – qHTS for Small Molecule Agonists and Allosteric Enhancers of Human TRH Receptor: Primary Screen for Agonists; 0.18% of 360,000 active; activation, % at 2 µM; TRHR cells, calcium flux fluo-8, FDSS agonist mode; Thyrotropin-releasing hormone receptor (Homo sapiens), P34981
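TRHR-expressing cells, plated overnight in medium with 10% serum, were loaded with fluo-8 calcium dye at room temperature. After a 10 s baseline, library compound was pin-added and calcium release was recorded kinetically (ex 480/em 530) as agonist response.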
D1 ag – Allosteric Agonists of the Human D1 Dopamine Receptor: qHTS; D(1A) dopamine receptor (Homo sapiens), P21728; HEK293 T-REx D1 cells, calcium flux, agonist mode; activation, % at 2 µM; 1% of 360,000 active; AID 504660, 2011
Target sequence (P21728 whole entry, looked up): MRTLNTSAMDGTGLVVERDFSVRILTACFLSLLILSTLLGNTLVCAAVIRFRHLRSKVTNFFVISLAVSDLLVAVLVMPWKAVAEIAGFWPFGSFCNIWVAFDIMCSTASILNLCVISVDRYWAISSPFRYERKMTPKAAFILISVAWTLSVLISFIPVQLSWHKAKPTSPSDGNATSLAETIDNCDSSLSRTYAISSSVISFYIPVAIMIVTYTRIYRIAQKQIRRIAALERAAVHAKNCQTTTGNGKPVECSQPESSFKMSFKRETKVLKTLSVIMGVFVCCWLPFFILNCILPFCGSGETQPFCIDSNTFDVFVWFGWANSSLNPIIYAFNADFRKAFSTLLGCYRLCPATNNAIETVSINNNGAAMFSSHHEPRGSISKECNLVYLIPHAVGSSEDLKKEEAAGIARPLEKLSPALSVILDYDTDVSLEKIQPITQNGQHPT
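Tetracycline-induced HEK293 TREx D1 cells, force-coupled to calcium signalling, were dye-loaded with a no-wash calcium kit. Compound was pin-added after a 10 s baseline. Fluorescence was read kinetically at 1 cycle/s for 180 s, with calcium rises flagged as agonism.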
D1 antag – Antagonist of Human D 1 Dopamine Receptor: qHTS; D(1A) dopamine receptor (Homo sapiens), P21728; HEK293 TREx D1 cells, calcium flux, dopamine EC80; active compounds read low; activity change, negative = inhibition, % at 10 µM; 3.2% of 360,000 active; AID 504652, 2011; in the data active = activity change below about -30%
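Inducible Hek293 Trex D1 cells (tetracycline, overnight, 30 C). Calcium dye 30–90 min RT. Antagonist mode: EC80 dopamine added after 180 s compound read.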
D1 PAM – Potentiators of Human D1 Dopamine Receptor: qHTS; D(1A) dopamine receptor (Homo sapiens), P21728; HEK293 TREx D1 cells, calcium flux, dopamine EC20 potentiation; potentiation, % at 10 µM; 0.036% of 360,000 active; AID 504651, 2011; in the data active = potentiation above about 30%
Of the large screens only hits and unclear results are named; the others gave an inactive call; ! = not active in a repeat. This is a sample that favours compounds with a hit; in the whole collection about 4% have one here. Cut-off read from the data, not from the text of the source, unless noted: active = activation above about 30%; inactive = the rest.

COc1ccc(CC(=O)Nc2nc(C(C)(C)C)cs2)cc1	none
CCOC(=O)N=Nc1c(O)n(C)c2ccccc12	none
S=C(Nc1ccccc1Cl)NC1CCN(Cc2ccccc2)CC1	none
CC(C)NC(=O)c1cnc(N2CCN(c3ccccn3)CC2)c2ccccc12	none
COc1ccc2c(c1)[nH]c1c(=O)n(CCCN3CCOCC3)cnc12	D1 antag -30.8
COc1ccc(/C=N/Nc2ccccc2C(=O)O)cc1Cn1cc([N+](=O)[O-])cn1	D1 antag -32.1
CCOC(=O)c1cccc(NC(=O)CCc2nc(-c3ccc(C)cc3)no2)c1	D1 ag 31.4
O=C(NCCCN1CCCC(O)C1)c1cc(COc2ccc(F)cc2F)on1 (configuration not stated)	none
CCOc1ccc(-n2c(C)nc3cc(C(=O)NCCCN4CCOCC4)ccc32)cc1	D1 antag -52
C/C=C\C=C/C(=O)Nc1cccc(C2=NOC3(C2)C[C@@H](C(N)=O)N(C(=O)c2ccc(Cl)cc2)C3)c1 (some centres not stated)	D1 antag -30
CCCCC(=O)Nc1ccc(C(=O)NNC(=O)CCCOc2ccc(Cl)cc2Cl)cc1	none
CCCCCc1ccc(-c2cn(Cc3ccc4c(c3)C(=O)c3ccccc3C4=O)nn2)cc1	none (no result: TRHR PAM, TRHR ag, D1 ag, D1 antag, D1 PAM)
COc1cc(C(=O)OCCNC(=O)c2ccncc2)cc(OC)c1OC	D1 antag -39
Cc1cccc(C(=O)Nc2scc(CC(C)C)c2C(=O)O)c1	none
O=C(COCc1ccccc1)N[C@@H](Cc1ccc(O)cc1)C(=O)O	D1 antag -36
c1ccc(-c2cc(CSc3nc4ccccc4[nH]3)on2)cc1	D1 antag -31
CC(OC(=O)/C(C#N)=C/c1ccc(N(C)C)cc1)C(=O)N(C)c1ccccc1 (configuration not stated)	TRHR ag 49, D1 ag 70
COc1cc(C(=O)N/N=C/c2ccc(OC(=O)c3cccc(C)c3)cc2)ccc1O	none
Cc1ccc(/C=C/C(=O)Nc2nn[nH]n2)o1	none
CCOCCn1c(SCc2ccc(F)cc2)nc2c1c(=O)[nH]c(=O)n2C	none
CN(C)S(=O)(=O)c1cccc(NC(=O)CSc2nnnn2-c2ccccc2)c1	D1 antag -41
CCC(c1nnc(SCC(=O)N2CCOCC2)n1C1CCCCC1)N(C)C (configuration not stated)	none
CCOC(=O)N1CCN(c2ccc(S(=O)(=O)N(Cc3ccccc3)Cc3ccccc3)cn2)CC1	D1 antag -31
CN(C)c1ccc(O)c2c1CC1CC3[C@@H](N(C)C)C(=O)C(C(N)=O)C(=O)[C@]3(O)C(=O)C1C2=O (some centres not stated)	none (no result: TRHR PAM, TRHR ag, D1 ag, D1 antag, D1 PAM)
O=C(OCC(=O)N1CCCc2ccccc21)c1cnc(Cl)c(Cl)c1	D1 ag 41
O=C(NCCN1CCOCC1)c1ccc(-c2ccccc2)cc1	D1 antag -36.3
CCCS(=O)(=O)c1nc(S(=O)(=O)c2ccc(C)cc2)c(N(C)Cc2ccccc2)s1	D1 ag 35
O/C(=C\c1ccc2ccccc2n1)c1ccncc1	D1 ag 45
O=C(NCc1ccco1)C1CCCN(c2nnc(-n3cccc3)s2)C1 (configuration not stated)	D1 antag -39.4
COc1cccc(CNC(=O)CSc2nc3ccccc3nc2Cc2ccc(C)cc2)c1OC	TRHR PAM 32.8
CCc1ccc(NCc2cc3cc4c(cc3n(CC(=O)Nc3ccc(OC)cc3)c2=O)OCO4)cc1	none
CC(=O)Nc1cc(-c2ccccc2)nn1Cc1cccc(Cl)c1	none
COc1ccc(CCNC(=O)CSc2nc3c(c(=O)n(C)c(=O)n3C)n2C(C)C)cc1OC	none
CCc1cccc(NC(=O)Cn2c(C(=O)OC)cc3occc32)c1	TRHR PAM 36.5
COc1ccc(CNCCC(c2ccccc2)c2ccc3c(c2)OCO3)cc1 (configuration not stated)	D1 ag 132.8
O=C(COc1ccccc1)N1CCN(C(=O)c2cccs2)CC1	none
